Results on 31 molecules are retold here after PubChem BioAssay (Tox21).

Several values for one entry are separate records, joined by “and”; a condition that tells them apart may be missing. Equal values may be shown once. A number with no mark means an inactive call. Inconclusive results are not listed. Activity calls are given as the source filed them. Calls come from the whole dose curve; as a rule, active = well fitted curve in the direction sought with a large enough effect in the repeat runs; inconclusive = weak or mixed curves; inactive = no such curve, though single readings can be large; an effect the other way counts as inactive or inconclusive.

A short description of assay [1]: qHTS assay to identify small molecule antagonists of the glucocorticoid receptor (GR) signaling pathway - cell viability counter screen (AID 720693). Note: nearly all actives have a fitted effect of over 55% in size. A general note: In qHTS, concentration-response curves come from the screen itself.
A short description of assay [2]: qHTS assay for identifying genotoxic compounds that show differential cytotoxicity against isogenic chicken DT40 cell lines with known DNA damage response pathways - wild type cell line (AID 743012). Note: nearly all actives have a fitted effect of over 60% in size. Note: potency is the fitted concentration of half-maximal effect. Summed up:
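Cytotoxicity in repair-proficient parental chicken DT40 cells serves as the comparator for Rad54/Ku70- and Rev3-deficient lines. Cells were exposed to compounds for 40 h at 37 C/5% CO2, and ATP-based luminescence (CellTiter-Glo) measured viability.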

A short description of assay [3]: qHTS assay for identifying genotoxic compounds that show differential cytotoxicity against isogenic chicken DT40 cell lines with known DNA damage response pathways - Rev3 mutant cell line (AID 743014). Note: nearly all actives have a fitted effect of over 55% in size. Note: potency is the fitted concentration of half-maximal effect.
A short description of assay [4]: qHTS assay for identifying genotoxic compounds that show differential cytotoxicity against isogenic chicken DT40 cell lines with known DNA damage response pathways - Rad54/Ku70 mutant cell line (AID 743015). Note: nearly all actives have a fitted effect of over 60% in size. Note: potency is the fitted concentration of half-maximal effect.
Assay [5] is described as follows: qHTS assay to identify small molecule antagonists of the androgen receptor (AR) signaling pathway - cell viability counter screen (AID 743033; note: nearly all actives have a fitted effect of over 45% in size).
Assay [6] is described as follows: qHTS assay to identify small molecule antagonists of the androgen receptor (AR) signaling pathway using the MDA cell line - cell viability counter screen (AID 743041; note: nearly all actives have a fitted effect of over 45% in size; note: potency is the fitted concentration of half-maximal effect). Summed up: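 In this qHTS counter assay, fluorescence intensity after CellTiter-Fluor addition indicated viability of MDA-kb2 AR-luc cells given compounds and R1881 for 16 h at 37C.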
A short description of assay [7]: qHTS assay to identify small molecule antagonists of the thyroid receptor (TR) signaling pathway - cell viability counter screen (AID 743064). Note: nearly all actives have a fitted effect of over 50% in size. Note: potency is the fitted concentration of half-maximal effect. In outline: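 In rat pituitary GH3.TRE-Luc reporter cells co-exposed to compound and 1 nM T3 for 23.5 h, cytotoxicity was assessed with CellTiter-Fluor in the same wells, read by fluorescence.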
Assay [8] addresses Androgen receptor (Homo sapiens) (UniProt P10275). In words: qHTS assay to identify small molecule agonists of the androgen receptor (AR) signaling pathway using the MDA cell line (AID 743040; note: nearly all actives have a fitted effect of over 20% in size). Summed up:
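Cell-based luciferase reporter: MDA-kb2, MMTV promoter (AR + GR response elements). 16 h compound exposure at 37C; ONE-Glo, 30 min RT, luminescence.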

Sequence of Androgen receptor (Homo sapiens) (P10275 whole entry, looked up): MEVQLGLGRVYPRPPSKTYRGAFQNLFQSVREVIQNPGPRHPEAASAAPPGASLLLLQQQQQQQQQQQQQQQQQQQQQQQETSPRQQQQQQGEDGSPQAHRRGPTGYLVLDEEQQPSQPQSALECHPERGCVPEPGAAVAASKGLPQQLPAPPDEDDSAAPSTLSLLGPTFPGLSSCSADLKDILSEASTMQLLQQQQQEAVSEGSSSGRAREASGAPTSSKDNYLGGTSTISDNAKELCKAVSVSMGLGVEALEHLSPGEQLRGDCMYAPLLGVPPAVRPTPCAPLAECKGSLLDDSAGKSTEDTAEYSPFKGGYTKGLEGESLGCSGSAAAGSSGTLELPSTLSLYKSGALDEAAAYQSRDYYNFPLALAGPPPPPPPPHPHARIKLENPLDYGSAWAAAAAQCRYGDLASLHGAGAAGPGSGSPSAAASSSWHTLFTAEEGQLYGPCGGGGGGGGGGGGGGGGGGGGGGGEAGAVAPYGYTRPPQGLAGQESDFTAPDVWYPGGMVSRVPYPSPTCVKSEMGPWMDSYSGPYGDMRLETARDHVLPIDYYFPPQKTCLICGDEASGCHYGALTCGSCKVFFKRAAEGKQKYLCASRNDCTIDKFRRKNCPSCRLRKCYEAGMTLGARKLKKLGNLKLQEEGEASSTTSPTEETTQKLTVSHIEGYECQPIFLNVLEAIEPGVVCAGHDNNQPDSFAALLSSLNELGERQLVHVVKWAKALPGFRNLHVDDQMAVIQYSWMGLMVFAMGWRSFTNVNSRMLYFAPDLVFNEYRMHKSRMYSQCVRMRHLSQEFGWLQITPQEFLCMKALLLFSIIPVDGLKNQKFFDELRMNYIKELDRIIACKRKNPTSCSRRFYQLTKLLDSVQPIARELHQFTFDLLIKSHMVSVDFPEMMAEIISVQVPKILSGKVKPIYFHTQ

For `O=C(CO)[C@@H](O)[C@H](O)[C@H](O)CO`, the outcome in assay [1] and in assay [5] was inactive. The Potency entry in assay [2], in assay [3], in assay [4], in assay [6] and in assay [7] was “inactive” throughout.
As to `CC(=O)O[C@@]12CO[C@@H]1C[C@H](O)[C@@]1(C)C(=O)[C@H](O)C3=C(C)[C@@H](OC(=O)[C@H](O)[C@@H](NC(=O)OC(C)(C)C)c4ccccc4)C[C@@](O)([C@@H](OC(=O)c4ccccc4)[C@H]21)C3(C)C`, the outcome in assay [1] and in assay [5] was inactive. Besides, the Potency in assay [2] was 0.0017 µM (active); in assay [3], 1.7 nM (active) and 1.9 nM (active); in assay [4], 0.0027 µM (active); in assay [7], 29.8 nM (active) and 106 nM (active). Further, the Potency entry in assay [8] and in assay [6] was “inactive” each time.
As to `CC1=NN(c2cc(S(=O)(=O)O)ccc2Cl)C(=O)C1N=Nc1ccccc1` (centres undefined), the result in assay [1] and in assay [5] was inactive. For the same molecule, the Potency entry in assay [2], in assay [3] and in assay [4] was “inactive” each time. The Potency in assay [6] is 61.1 µM (active).
With `CCN[C@H]1C[C@H](C)S(=O)(=O)c2sc(S(N)(=O)=O)cc21`, the molecule was classed as inactive in assay [1] and in assay [5]. In addition, the Potency entry in assay [2], in assay [3], in assay [4], in assay [6] and in assay [7] was “inactive” in each case.
Take `C[C@@H]1CCC[C@H](C)N1`: the outcome in assay [1] and in assay [5] was inactive. For the same molecule, the Potency entry in assay [2], in assay [3], in assay [4] and in assay [6] was “inactive” each time.
For `C1CCC2=NCCCN2CC1`, the result in assay [1] and in assay [5] was inactive. Besides, the Potency entry in assay [2], in assay [3], in assay [4] and in assay [6] was “inactive” throughout.
`CCN1C=CN(C)C1C` (centres undefined): the molecule was called inactive in assay [1] and in assay [5]. The Potency result in assay [2], in assay [3], in assay [4], in assay [6] and in assay [7] was “inactive” each time.
Regarding `N[C@H](C(=O)O)[C@@H](O)c1ccc(O)c(O)c1`, the call in assay [1] and in assay [5] was inactive. The Potency in assay [2] is 13.3 µM (active); in assay [3] it was 16.8 µM (active); in assay [4], 21.1 µM (active). Further, the Potency result in assay [6] is “inactive”.
For `CC(C)(CCC(=O)O)C(=O)O`, the outcome in assay [1] and in assay [5] was inactive. Also, the Potency result in assay [2], in assay [3], in assay [4], in assay [6] and in assay [7] was “inactive” each time.
For the molecule `CN(C)C(=O)Oc1cccc([N+](C)(C)C)c1`, the result in assay [1] and in assay [5] was inactive. The Potency entry in assay [2], in assay [3], in assay [4], in assay [6] and in assay [7] was “inactive” throughout.
In the case of `CC1=CCC(O)(C(C)C)CC1` (centres undefined), the molecule was classed as inactive in assay [1] and in assay [5]. Also, the Potency entry in assay [2], in assay [3], in assay [4], in assay [6] and in assay [7] was “inactive” in each case.
As to `NC(CCC(=O)O)C(=O)O` (centres undefined), the outcome in assay [1] and in assay [5] was inactive. For the same molecule, the Potency entry in assay [2], in assay [3], in assay [4], in assay [6] and in assay [7] was “inactive” in each case.
For the molecule `CCCCCC(=O)OCCc1ccccc1`, the result in assay [1] and in assay [5] was inactive. For the same molecule, the Potency entry in assay [2], in assay [3], in assay [4], in assay [6] and in assay [7] was “inactive” throughout.
On to `O=CN(CCO)CCO`, for which the result in assay [1] and in assay [5] was inactive. Besides, the Potency entry in assay [2], in assay [3], in assay [4], in assay [6] and in assay [7] was “inactive” in each case.
Turning to `O=C(O)CNC(=O)c1ccccc1`, the result in assay [1] and in assay [5] was inactive. Besides, the Potency entry in assay [2], in assay [3], in assay [4], in assay [6] and in assay [7] was “inactive” each time.
In the case of `CC(=O)c1ccccc1[N+](=O)[O-]`, the molecule was classed as inactive in assay [1] and in assay [5]. In addition, the Potency entry in assay [2], in assay [3], in assay [4], in assay [6] and in assay [7] was “inactive” each time.
Turning to `C=CCOCC(O)CO` (centres undefined), the molecule was classed as inactive in assay [1] and in assay [5]. Further, the Potency entry in assay [2], in assay [3], in assay [4], in assay [6] and in assay [7] was “inactive” in each case.
For `[O-][n+]1cccc(CO)c1`, the call in assay [1] and in assay [5] was inactive. For the same molecule, the Potency result in assay [2], in assay [3], in assay [4], in assay [6] and in assay [7] was “inactive” each time.
For `[K+]`, the result in assay [1] and in assay [5] was inactive. The Potency result in assay [2], in assay [3], in assay [4], in assay [6] and in assay [7] was “inactive” in each case.
As to `CN(C)CCN(C)CCN(C)C`, the call in assay [1] and in assay [5] was inactive. Besides, the Potency entry in assay [2], in assay [3], in assay [4], in assay [6] and in assay [7] was “inactive” throughout.
For `CC(C)(C#N)Nc1nc(Cl)nc(NC2CC2)n1`, the molecule was classed as inactive in assay [1] and in assay [5]. Besides, the Potency entry in assay [2], in assay [3], in assay [4], in assay [6] and in assay [7] was “inactive” each time.
For the molecule `CCCCN(CCC(=O)OCC)C(C)=O`, the result in assay [1] and in assay [5] was inactive. For the same molecule, the Potency result in assay [2], in assay [3], in assay [4], in assay [6] and in assay [7] was “inactive” throughout.
Regarding `OCCc1ccccn1`, the call in assay [1] and in assay [5] was inactive. In addition, the Potency entry in assay [2], in assay [3], in assay [4], in assay [6] and in assay [7] was “inactive” each time.
In the case of `NC(=O)N1c2ccccc2CC(=O)c2ccccc21`, the outcome in assay [1] and in assay [5] was inactive. The Potency in assay [2] is 5.96 µM (active); in assay [3], 5.96 µM (active); in assay [4] it was 5.96 µM (active); in assay [7], 13.3 µM (active). The Potency entry in assay [6] was “inactive”.
In the case of `CCCCOCCOC(=O)CCCCCCCCC(=O)OCCOCCCC`, the molecule was called inactive in assay [1] and in assay [5]. In addition, the Potency result in assay [2], in assay [3], in assay [4], in assay [6] and in assay [7] was “inactive” each time.
`O=Cc1cccc(Br)c1`: the result in assay [1] and in assay [5] was inactive. Also, the Potency result in assay [2], in assay [3], in assay [4], in assay [6] and in assay [7] was “inactive” in each case.
For the molecule `CN(C)CCCN(C)CCCN(C)C`, the result in assay [1] and in assay [5] was inactive. Also, the Potency result in assay [2], in assay [3], in assay [4], in assay [6] and in assay [7] was “inactive” throughout.
With `C=COC(=O)C(C)(CC)CCC(C)C` (centres undefined), the call in assay [1] and in assay [5] was inactive. Further, the Potency result in assay [2], in assay [3], in assay [4], in assay [6] and in assay [7] was “inactive” each time.
For `O=C1NC(=O)C2CC=CCC12` (centres undefined), the molecule was classed as inactive in assay [1] and in assay [5]. For the same molecule, the Potency entry in assay [2], in assay [3], in assay [4], in assay [6] and in assay [7] was “inactive” throughout.
For `CC(=O)Oc1cccc(C)c1`, the result in assay [1] and in assay [5] was inactive. Moreover, the Potency entry in assay [2], in assay [3], in assay [4], in assay [6] and in assay [7] was “inactive” throughout.
Turning to `CC1=CC(=O)[C@H]2C[C@@H]1C2(C)C`, the result in assay [1] and in assay [5] was inactive. Moreover, the Potency result in assay [2], in assay [3], in assay [4], in assay [6] and in assay [7] was “inactive” throughout.
